In PubChem BioAssay (NCATS):
Records with an inconclusive call do not appear. Calls of active or inactive are those of the source. Unless noted, calls come from the whole dose curve.

Assays:
[1] = qHTS for Inhibitors of the Functional Ribonucleoprotein Complex (vRNP) of Lassa (LASV) Arenavirus: LASV Primary Screen - GLuc reporter signal (AID 1347082; calls by dose curve; tested in HEK293 reporter line; note: series mostly up to about 57 µM; nearly all actives have a fitted effect of over 60% in size)
[2] = qHTS for Inhibitors of the Functional Ribonucleoprotein Complex (vRNP) of Lassa (LASV) Arenavirus: Viability assay - alamar blue signal for LASV Primary Screen (AID 1347083; calls by dose curve; tested in HEK293 reporter line; note: series mostly up to about 57 µM; nearly all actives have a fitted effect of over 80% in size)
[3] = qHTS for Inhibitors of the Functional Ribonucleoprotein Complex (vRNP) of Lymphocytic Choriomeningitis Arenaviruses (LCMV): Viability assay - alamar blue signal for LCMV Primary Screen (AID 1347085; calls by dose curve; tested in HEK293 reporter line; note: series mostly up to about 57 µM; nearly all actives have a fitted effect of over 80% in size)
[4] = biological target: Nucleoprotein (Lymphocytic choriomeningitis virus (strain Armstrong)) (UniProt P09992); assay: qHTS for Inhibitors of the Functional Ribonucleoprotein Complex (vRNP) of Lymphocytic Choriomeningitis Arenaviruses (LCMV): LCMV Primary Screen - GLuc reporter signal (AID 1347086); note: series mostly up to about 57 µM; nearly all actives have a fitted effect of over 70% in size
Chain of Nucleoprotein (Lymphocytic choriomeningitis virus (strain Armstrong)) (P09992 whole entry, looked up): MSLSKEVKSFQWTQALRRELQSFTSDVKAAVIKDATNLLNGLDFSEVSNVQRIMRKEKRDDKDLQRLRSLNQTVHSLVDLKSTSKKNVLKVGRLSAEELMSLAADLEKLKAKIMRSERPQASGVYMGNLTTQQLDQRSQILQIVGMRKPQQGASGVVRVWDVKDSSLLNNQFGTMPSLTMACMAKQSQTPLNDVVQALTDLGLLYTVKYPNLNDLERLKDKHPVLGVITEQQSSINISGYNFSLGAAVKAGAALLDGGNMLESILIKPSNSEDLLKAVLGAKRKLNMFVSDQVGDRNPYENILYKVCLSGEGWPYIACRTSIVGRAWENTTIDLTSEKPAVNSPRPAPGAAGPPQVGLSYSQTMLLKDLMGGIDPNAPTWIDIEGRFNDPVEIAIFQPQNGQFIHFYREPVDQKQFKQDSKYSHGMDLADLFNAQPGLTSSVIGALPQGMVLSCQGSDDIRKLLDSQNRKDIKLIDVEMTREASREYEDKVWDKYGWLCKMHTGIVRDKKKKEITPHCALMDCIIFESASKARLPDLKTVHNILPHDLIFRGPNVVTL

[5] = qHTS of pediatric cancer cell lines to identify multiple opportunities for drug repurposing: Primary screen for TC32 cells (AID 1347089; active = well fitted curve in the direction sought with a large enough effect; an effect the other way counts as inactive or inconclusive; note: nearly all actives have a fitted effect of over 60% in size)
Outline: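 Luminescent ATP read-out (CellTiter-Glo) of metabolically active TC32 cells after 48 h exposure. Concentration-response curves came from 11-point (MIPE, 0.78 nM–46 µM) or 8-point (NPC, 0.59 nM–46 µM) primary titrations; follow-up used 11 points.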

[6] = qHTS of pediatric cancer cell lines to identify multiple opportunities for drug repurposing: Primary screen for DAOY cells (AID 1347090; active = well fitted curve in the direction sought with a large enough effect; an effect the other way counts as inactive or inconclusive; note: series mostly up to about 46 µM; nearly all actives have a fitted effect of over 55% in size)
Outline: (§1)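 Eight- or eleven-point concentration series, 48 h treatment at 37 degrees C in growth media; readout CellTiter-Glo luminescence. Potency and efficacy were taken from the concentration-response curves.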

[7] = qHTS of pediatric cancer cell lines to identify multiple opportunities for drug repurposing: Primary screen for SJ-GBM2 cells (AID 1347091; active = well fitted curve in the direction sought with a large enough effect; an effect the other way counts as inactive or inconclusive)
Outline: as §1

[8] = qHTS of pediatric cancer cell lines to identify multiple opportunities for drug repurposing: Primary screen for A673 cells (AID 1347092; active = well fitted curve in the direction sought with a large enough effect; an effect the other way counts as inactive or inconclusive; note: nearly all actives have a fitted effect of over 45% in size)
Outline: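 Cell viability of A673 measured by CellTiter-Glo ATP luminescence after 48 hours compound exposure. Dilution series spanned 0.78 nM to 46 µM (MIPE, 11-point) or 0.59 nM to 46 µM (NPC, 8-point); bortezomib 2.3 uM positive control.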

[9] = qHTS of pediatric cancer cell lines to identify multiple opportunities for drug repurposing: Primary screen for SK-N-MC cells (AID 1347093; active = well fitted curve in the direction sought with a large enough effect; an effect the other way counts as inactive or inconclusive; note: series mostly up to about 46 µM)
Outline: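 Metabolically active cells were quantified by ATP-dependent luminescence (CellTiter-Glo, 15 min at room temperature) following 48 h treatment. Cells had been plated at 500-1,000 per well and settled for 5 h beforehand.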

[10] = qHTS of pediatric cancer cell lines to identify multiple opportunities for drug repurposing: Primary screen for BT-37 cells (AID 1347094; active = well fitted curve in the direction sought with a large enough effect; an effect the other way counts as inactive or inconclusive; note: series mostly up to about 57 µM)
Outline: (§2)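 ATP-based luminescence (CellTiter-Glo) quantifies viability after a 48-hour exposure. Compounds are dosed across 8 or 11 final concentrations; DMSO and 2.3 µM bortezomib serve as controls.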

[11] = qHTS of pediatric cancer cell lines to identify multiple opportunities for drug repurposing: Primary screen for NB-EBc1 cells (AID 1347095; active = well fitted curve in the direction sought with a large enough effect; an effect the other way counts as inactive or inconclusive)
Outline: as §2

[12] = qHTS of pediatric cancer cell lines to identify multiple opportunities for drug repurposing: Primary screen for U-2 OS cells (AID 1347096; active = well fitted curve in the direction sought with a large enough effect; an effect the other way counts as inactive or inconclusive; note: nearly all actives have a fitted effect of over 50% in size)
Outline: (§3)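 Cells (500-1,000/well) in growth media were settled 5 h at 37 degrees C, then given compounds for 48 h. Viability was read as CellTiter-Glo luminescence. Primary runs used MIPE at 11 points (0.78 nM-46 µM) and NPC at 8 points (0.59 nM-46 µM); follow-ups used 11 points.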

[13] = qHTS of pediatric cancer cell lines to identify multiple opportunities for drug repurposing: Primary screen for Saos-2 cells (AID 1347097; active = well fitted curve in the direction sought with a large enough effect; an effect the other way counts as inactive or inconclusive; note: nearly all actives have a fitted effect of over 40% in size)
Outline: as §2

[14] = qHTS of pediatric cancer cell lines to identify multiple opportunities for drug repurposing: Primary screen for SK-N-SH cells (AID 1347098; active = well fitted curve in the direction sought with a large enough effect; an effect the other way counts as inactive or inconclusive;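 note: DMSO served as neutral control and bortezomib at 2.3 µM as positive control; nearly all actives have a fitted effect of over 65% in size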)
Outline: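 Cells (500-1,000/well) rested 5 h, then received compounds for 48 h; metabolically active cells were measured by CellTiter-Glo luminescence. Final concentrations spanned up to 46 µM (MIPE, 11-point) or 0.59 nM-46 µM (NPC, 8-point) in primary screens, 11-point in follow-ups.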

[15] = qHTS of pediatric cancer cell lines to identify multiple opportunities for drug repurposing: Primary screen for NB1643 cells (AID 1347099; active = well fitted curve in the direction sought with a large enough effect; an effect the other way counts as inactive or inconclusive; note: nearly all actives have a fitted effect of over 50% in size)
Outline: as §2

[16] = qHTS of pediatric cancer cell lines to identify multiple opportunities for drug repurposing: Primary screen for LAN-5 cells (AID 1347100; active = well fitted curve in the direction sought with a large enough effect; an effect the other way counts as inactive or inconclusive)
Outline: as §3

Measured: Potency

CO/N=C(\C(=O)N[C@@H]1C(=O)N2C(C(=O)O)=C(CSc3nc(=O)c(O)nn3C)CS[C@H]12)c1csc(N)n1
inactive: [1] | [2] | [3] | [4]

O=C(O)CCNC(=O)c1ccc(N=Nc2ccc(O)c(C(=O)O)c2)cc1
inactive: [1] | [2] | [3] | [4]

COc1cc(Cc2cnc(N)nc2N)cc(OC)c1OC
inactive: [1] | [2] | [3] | [4]

CCCc1cc(=O)[nH]c(=S)[nH]1
inactive: [1] | [2] | [3] | [4]

C[C@@H]1C[C@H]2[C@@H]3CCC4=CC(=O)C=C[C@]4(C)[C@@]3(F)[C@@H](O)C[C@]2(C)[C@@]1(O)C(=O)CO
inactive: [1] | [2] | [3] | [4]

COC(=O)C(c1ccccc1Cl)N1CCc2sccc2C1 (configuration not stated)
inactive: [1] | [2] | [3] | [4]

CC(C)C1CCC(C(=O)N[C@H](Cc2ccccc2)C(=O)O)CC1 (some centres not stated)
inactive: [1] | [2] | [3] | [4]

CC(c1cc2ccccc2s1)N(O)C(N)=O (configuration not stated)
inactive: [1] | [2] | [3] | [4]

CCC1C(=O)OCC1Cc1cncn1C (configuration not stated)
inactive: [1] | [2] | [3] | [4]

CC(=O)Nc1nnc(S(N)(=O)=O)s1
inactive: [1] | [2] | [3] | [4]

Cc1cccc(Nc2ccccc2C(=O)O)c1C
inactive: [1] | [2] | [3] | [4]

CN(C)CC/C=C1\c2ccccc2COc2ccccc21
inactive: [1] | [2] | [3] | [4]

COc1cc2nc(N(C)CCCNC(=O)C3CCCO3)nc(N)c2cc1OC (configuration not stated)
inactive: [1] | [2] | [3] | [4]

CN(C)/N=N/c1nc[nH]c1C(N)=O
inactive: [1] | [2] | [3] | [4]

CCN(CC)CCNC(=O)c1cc(Cl)c(N)cc1OC
inactive: [1] | [2] | [3] | [4]

CCCNCC(O)COc1ccccc1C(=O)CCc1ccccc1 (configuration not stated)
inactive: [1] | [2] | [3] | [4]

Clc1ccc(C(c2ccccc2Cl)C(Cl)Cl)cc1 (configuration not stated)
inactive: [1] | [2] | [3] | [4]

CNCCc1ccccn1
inactive: [1] | [2] | [3] | [4]

CC(=O)N[C@@H](CS)C(=O)O
inactive: [1] | [2] | [3] | [4]

COCCCC/C(=N\OCCN)c1ccc(C(F)(F)F)cc1
inactive: [1] | [2] | [3] | [4]

CN1CCN(C2=Nc3ccccc3Oc3ccc(Cl)cc32)CC1
inactive: [1] | [2] | [3] | [4]

COc1cc2c(cc1OC)C(=O)C(CC1CCN(Cc3ccccc3)CC1)C2 (configuration not stated)
inactive: [1] | [2] | [3] | [4]

OCCOCCN1CCN(C(c2ccccc2)c2ccc(Cl)cc2)CC1 (configuration not stated)
inactive: [1] | [2] | [3] | [4]

CCCCc1nc(Cl)c(CO)n1Cc1ccc(-c2ccccc2-c2nn[nH]n2)cc1
inactive: [1] | [2] | [3] | [4]

O=C1Nc2ccc(Cl)cc2[C@@](C#CC2CC2)(C(F)(F)F)O1
inactive: [1] | [2] | [3] | [4]

CC/C(=C(\c1ccccc1)c1ccc(OCCN(C)C)cc1)c1ccccc1
inactive: [1] | [2] | [3] | [4]

CC[C@@H]([C@H](C)O)n1ncn(-c2ccc(N3CCN(c4ccc(OC[C@@H]5CO[C@@](Cn6cncn6)(c6ccc(F)cc6F)C5)cc4)CC3)cc2)c1=O
inactive: [1] | [2] | [3] | [4]

Clc1cccc(N2CCNCC2)c1
inactive: all assays above

CC(=O)OCC(CCn1cnc2cnc(N)nc21)COC(C)=O
inactive: [1] | [2] | [3] | [4]

COc1ccccc1Oc1c(NS(=O)(=O)c2ccc(C(C)(C)C)cc2)nc(-c2ncccn2)nc1OCCO
inactive: [1] | [2] | [3] | [4]

CCC(C)n1ncn(-c2ccc(N3CCN(c4ccc(OC[C@H]5CO[C@](Cn6cncn6)(c6ccc(Cl)cc6Cl)O5)cc4)CC3)cc2)c1=O (some centres not stated)
inactive: [1] | [2] | [3] | [4]

CC[C@@H](CO)NCCN[C@@H](CC)CO
inactive: [1] | [2] | [3] | [4]

O=C1CCC(N2C(=O)c3ccccc3C2=O)C(=O)N1 (configuration not stated)
inactive: [1] | [2] | [3] | [4]

CCN(C(C)=O)c1cccc(-c2ccnc3c(C#N)cnn23)c1
inactive: all assays above

CC(=O)CCCCn1c(=O)c2c(ncn2C)n(C)c1=O
inactive: [1] | [2] | [3] | [4]

O=P(O)(O)C(O)(Cc1cccnc1)P(=O)(O)O
inactive: [1] | [2] | [3] | [4]

NC(=O)C(c1ccccc1)(c1ccccc1)[C@@H]1CCN(CCc2ccc3c(c2)CCO3)C1
inactive: [1] | [2] | [3] | [4]
